High-throughput results from PubChem BioAssay.
FBW7 act = FBW7 E3 ligase activators, primary screen, biochemical, AlphaScreen, human; F-box/WD repeat-containing protein 7 (Homo sapiens), Q969H0; normalized activity (activation), % at 26.1 µM; 650,000 tested, 0.13% active; AlphaScreen FBW7–phospho-cyclin E peptide binding, activator screen; in the data active means normalized activity above about 1.9%;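 further: purified mutant Fbw7 with reduced substrate affinity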
GPR151 activ = activators of human GPR151, primary screen, cell-based, PathHunter beta-arrestin, luminescence; G-protein coupled receptor 151 (Homo sapiens), Q8TDV0; PathHunter beta-arrestin GPR151 cells; activation, % at 11.2 µM; 650,000 tested, 1% active; AID 1508602, 2020; in the data active means activation above about 4.9%
TEAD-YAP inh = TEAD-YAP interaction inhibition, primary screen, TEAD-YAP interaction inhibitor project, luminescence, HEK-TIYL cells; TEAD-Gal4/YAP UAS-luciferase luminescence; inhibition, % at 9.12 µM; 640,000 tested, 1.4% active; in the data active means inhibition above about 32%
MITF inh = MITF inhibitors, primary screen, biochemical, AlphaScreen, human. Microphthalmia-associated transcription factor (Homo sapiens), O75030. AlphaScreen MITF homodimerization, bead proximity signal. inhibition, % at 2.6 µM. 650,000 tested, 0.91% active. AID 1259374, 2018; in the data active means inhibition above about 50%
Target sequence (O75030 whole entry, looked up): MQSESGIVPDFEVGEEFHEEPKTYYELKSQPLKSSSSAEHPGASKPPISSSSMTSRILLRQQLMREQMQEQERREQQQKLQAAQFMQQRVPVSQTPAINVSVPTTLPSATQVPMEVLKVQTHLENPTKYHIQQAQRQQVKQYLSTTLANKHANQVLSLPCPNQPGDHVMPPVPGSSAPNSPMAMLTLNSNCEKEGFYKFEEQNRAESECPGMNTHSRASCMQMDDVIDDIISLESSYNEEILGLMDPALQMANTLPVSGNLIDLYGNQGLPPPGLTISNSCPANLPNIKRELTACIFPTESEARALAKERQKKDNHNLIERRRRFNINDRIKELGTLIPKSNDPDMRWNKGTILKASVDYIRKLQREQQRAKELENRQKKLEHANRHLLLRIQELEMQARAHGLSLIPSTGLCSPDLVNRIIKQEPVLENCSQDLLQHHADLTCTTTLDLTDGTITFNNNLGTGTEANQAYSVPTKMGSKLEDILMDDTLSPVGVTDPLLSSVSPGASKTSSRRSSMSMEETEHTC
Of the large screens only hits and unclear results are named; the others gave an inactive call. A selection: hits, their analogues and other compounds. The true share with any hit is near 3.4%.

CN1c2ncccc2C(=O)NC12CCN(C(=O)CCn1cncn1)CC2	none
C/C(=N/NC(=O)c1cc(O)c(O)c(O)c1)c1ccc(F)cc1	MITF inh 59
CC1CCN(S(=O)(=O)c2cccc(C(=O)Oc3cccc(NC(=O)c4ccccc4)c3)c2)CC1	TEAD-YAP inh 36.6
N#C/C(=N/Nc1cccc(C(F)(F)F)c1)C(N)=S	TEAD-YAP inh 47.2
OCc1ccccc1-c1cnc2ccc(NCc3cccs3)nn12	none
N#Cc1ccc(-c2ccc(OCC(=O)N/N=C/c3ccc(N4CCOCC4)cc3)cc2)cc1	none
CN1CCN(c2ccc(-c3ccc(C(=O)NC4CC4)s3)cc2)CC1	TEAD-YAP inh 52.0
CC(=O)OC1CCN(Cc2ccco2)C(C)C1C (centres undefined)	none
Nc1c(C(=O)N2CCCCC2)sc2nc(-c3cccs3)cc(C(F)(F)F)c12	FBW7 act 4.1
CC(C)n1cnc2c(NCc3cccc(C(F)(F)F)c3)nc(NCc3cccnc3)nc21	TEAD-YAP inh 40
CC(=O)NCC(=O)OCC(=O)Nc1ccccc1[N+](=O)[O-]	none
COc1cccc(S(=O)(=O)NCc2ccc(C(=O)Nc3cccnc3)cc2)c1	TEAD-YAP inh 50
Cc1c(C(=O)Oc2ccccc2)sc2ncn(C)c(=O)c12	none
Cc1ccn2cc(-c3ccc([N+](=O)[O-])cc3)nc2c1	none
Nc1ncnc(N/N=C/c2cccc(Br)c2)c1[N+](=O)[O-]	TEAD-YAP inh 36
COc1ccc(C(=O)/C=C/Nc2cc(C)ccn2)cc1	TEAD-YAP inh 36
Nc1c(S(=O)(=O)O)cc(Nc2ccc(Nc3nc(Cl)nc(Nc4ccc(S(=O)(=O)O)cc4)n3)c(S(=O)(=O)O)c2)c2c1C(=O)c1ccccc1C2=O	MITF inh 61
CCOC(=O)c1sc(-c2ccccc2)cc1NC(=O)c1cc2ccccc2cc1OC	none
O=C(Nc1cccc(O)c1)c1ccccc1	TEAD-YAP inh 48
O=C(N/N=C/c1ccc(O)c(O)c1O)c1cccs1	MITF inh 54
Cc1cccc(-n2c(C)cc(/C=C3/C(=N)N4C=CSC4=NC3=O)c2C)c1C	TEAD-YAP inh 46
C=CCN1C(=O)/C(=C\c2cc(Cl)c(O)c(Cl)c2)C(=O)NC1=S	none
O=C1NC(=O)N(Cc2ccco2)C(=O)/C1=C/c1ccc(N2CCOCC2)cc1	MITF inh 73
O=C1CN(Cc2ccccc2)CC(=O)N1	none
COCCNc1ccc2ncc(-c3ccccc3F)n2n1	TEAD-YAP inh 49
Cc1ccc(C=Nc2ccccc2C(N)=O)s1	TEAD-YAP inh 35.9
CSc1nnc(NC(=O)c2ccc(C)cc2)s1	TEAD-YAP inh 76
O=C(N/N=C/c1cc(Br)c(Br)s1)c1ccncc1	none
COc1ccc(NC(=O)C(=O)NCC2CCCN2S(=O)(=O)c2cccs2)cc1 (centres undefined)	TEAD-YAP inh 45
COc1ccc(NC(=O)c2cccc3nc4ccccc4nc23)cc1	none
CC1=NN(c2ccccc2)C(=O)C1C(=O)c1ccc(Br)cc1 (centres undefined)	TEAD-YAP inh 37
N#CC1=C2SCC(O)(c3ccccc3)N2C(=O)CC1c1cccs1 (centres undefined)	TEAD-YAP inh 42.2
CCOC(=O)c1cnn(-c2nc(-c3ccccc3)cs2)c1CN(C)Cc1cscn1	none
CC(=O)Nc1ccc(Nc2nc(-c3ccc(N4CCOCC4)nc3)nc3c2ncn3-c2ccsc2)cc1	TEAD-YAP inh 43
COc1ccc(NC(=O)CCN2C(=O)c3cccc([N+](=O)[O-])c3C2=O)c(OC)c1	none
N=c1nc2n(c3ccccc13)Cc1ccccc1-2	TEAD-YAP inh 71
COc1cccc(NC(=O)CSc2cn(CC(=O)N3CCOCC3)c3ccccc23)c1	none
CCN1CCN(CC(=O)Nc2ncc(C)s2)CC1	none
COc1ccc(/C=N/NC(=O)c2ccc(NC(=O)C(C)(C)C)cc2)c(OC)c1	none
CC(C)COC(=O)c1ccc(NC(=O)c2cc3ccccc3oc2=O)cc1	none
COCCCNC(=O)c1c(NC(=O)Cc2coc3ccc(C)cc23)sc2c1CCCC2	TEAD-YAP inh 48
CCC(=O)Nc1ccc2oc(-c3cccc(Br)c3)nc2c1	TEAD-YAP inh 57
COc1cccc(N=C/C(C(=O)C(F)(F)F)=C(\O)c2cccs2)c1	TEAD-YAP inh 81.6
COc1cc(/C=C2\SC(=Nc3cc(C)cc(C)c3)NC2=O)ccc1OCc1ccc([N+](=O)[O-])cc1	none
Cc1cc(C)nc(/N=C(\N)Nc2ccc(C(C)C)cc2)n1	TEAD-YAP inh 35
CCc1ccccc1NC(=O)CCCN1C(=S)NC(C)(C)CC1C (centres undefined)	none
COc1ccccc1N(CCC#N)C(=O)CCl	none
CCOc1ccccc1N/C(C)=C/C(=O)c1ccccc1	none
CCOc1ccc(NC(=O)c2ccc(F)c(S(=O)(=O)NCc3ccccc3Cl)c2)cc1	none
Cc1nc(NCc2ccc(F)cc2)c2c(C)c(C)sc2n1	TEAD-YAP inh 35
O=C(NCC1(c2ccccc2)CCCC1)C1CC12CCN(C(=O)c1ccoc1)CC2 (centres undefined)	none
Cc1ncn(-c2ccc(Nc3ncc4cccc(-c5ccn[nH]5)c4n3)cc2)n1	TEAD-YAP inh 33.2
Cc1oc2c(c1C(=O)N1CCN(C)CC1)C(=O)c1ccccc1C2=O	TEAD-YAP inh 48.0
COc1ccc2c(-c3ccccc3)cc(NCCCN(C)C)nc2c1	MITF inh 68
CCNc1nc(NCc2cccnc2)c2[nH]cnc2n1	none
O=C(c1n[nH]c(=O)c2ccccc12)N1CCN(c2cccc(Cl)c2)CC1	TEAD-YAP inh 55.3
COc1cccc(/C(C)=N/NC(=O)CSc2nc(C)cc(C)n2)c1	none
CCCCOc1ccc(C(=O)Nc2nc(-c3ccc(OC)cc3OC)cs2)cc1	none
COc1ccc(C2C3=C(Nc4ncnn42)c2ccccc2OC3)cc1 (centres undefined)	none
Cc1nc2c(c(C)nn2C)c(C)c1CCC(=O)NCCc1c[nH]c2ccccc12	none
CCC(C)NC(=O)CN(c1cc(Cl)ccc1C)S(=O)(=O)c1ccccc1 (centres undefined)	none
O=C(Nc1ccc(N2CCCC2)cc1)c1cc([N+](=O)[O-])ccc1N1CCOCC1	none
Cc1cc2c(cc1-c1c(C)oc3c(C)c(O)ccc3c1=O)OCCO2	none
C=CCOc1ccc(/C=C2/C(=O)ON=C2C)cc1Br	none
C=C(C)CN1C(=O)NC(CC)(C2CCN(CC3=CC[C@H]4C[C@@H]3C4(C)C)CC2)C1=O (some centres undefined)	TEAD-YAP inh 43
CCC(=O)Nc1ccc2oc(-c3cccc(C)c3)nc2c1	TEAD-YAP inh 82
Cc1ncc([N+](=O)[O-])n1S(=O)(=O)c1cccc2ccccc12	FBW7 act 2.3
Cc1ccc(C)n1-c1ccc(C(=O)O)c(C(=O)O)c1	none
O=C(CC1Sc2ccccc2NC1=O)Nc1ccccc1Br (centres undefined)	none
OCCCNc1ncnc2sc(-c3ccccc3)cc12	none
CCCCCNC(=O)c1ccc(Cn2c(SCC(=O)Nc3ccc(CC)cc3)nc3ccccc3c2=O)cc1	none
Oc1cccc(-c2cnc3c(N4CCOCC4)nccn23)c1	TEAD-YAP inh 80
c1nc2nc(Nc3ccc(N4CCOCC4)cc3)nc(Nc3ccc4c(c3)OCO4)c2[nH]1	TEAD-YAP inh 45.2
CN1CCN(CC(=O)N2c3ccccc3Sc3ccc(C(F)(F)F)cc32)CC1	none
O=C(Nc1cc2ccccc2oc1=O)c1ccccc1	TEAD-YAP inh 54
